From the supplement of paper PMC10849652 come the findings set out here.

Targets with a hit are over-represented here; the source holds about 8,800 in all. About 0.5% of all pairs of compound and target were hits.

UniProt Q9NW68, sequence (Q9NW68 whole entry, looked up): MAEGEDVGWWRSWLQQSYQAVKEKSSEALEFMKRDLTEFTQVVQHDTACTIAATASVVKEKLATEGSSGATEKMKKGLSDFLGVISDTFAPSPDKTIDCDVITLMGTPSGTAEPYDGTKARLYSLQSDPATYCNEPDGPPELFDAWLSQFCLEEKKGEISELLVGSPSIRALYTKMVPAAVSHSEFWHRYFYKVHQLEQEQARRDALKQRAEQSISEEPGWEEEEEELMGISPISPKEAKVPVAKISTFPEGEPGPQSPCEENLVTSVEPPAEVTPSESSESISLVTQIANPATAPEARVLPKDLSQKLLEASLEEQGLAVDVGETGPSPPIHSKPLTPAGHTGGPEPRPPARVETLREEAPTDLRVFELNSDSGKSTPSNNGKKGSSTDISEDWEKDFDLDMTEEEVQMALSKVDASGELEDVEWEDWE
UniProt Q8N4Q1, sequence (Q8N4Q1 whole entry, looked up): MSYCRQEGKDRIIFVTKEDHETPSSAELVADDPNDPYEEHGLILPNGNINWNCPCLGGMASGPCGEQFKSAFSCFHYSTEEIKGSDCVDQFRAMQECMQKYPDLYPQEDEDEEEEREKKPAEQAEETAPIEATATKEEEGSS
UniProt Q8TDI0, sequence (Q8TDI0 whole entry, looked up): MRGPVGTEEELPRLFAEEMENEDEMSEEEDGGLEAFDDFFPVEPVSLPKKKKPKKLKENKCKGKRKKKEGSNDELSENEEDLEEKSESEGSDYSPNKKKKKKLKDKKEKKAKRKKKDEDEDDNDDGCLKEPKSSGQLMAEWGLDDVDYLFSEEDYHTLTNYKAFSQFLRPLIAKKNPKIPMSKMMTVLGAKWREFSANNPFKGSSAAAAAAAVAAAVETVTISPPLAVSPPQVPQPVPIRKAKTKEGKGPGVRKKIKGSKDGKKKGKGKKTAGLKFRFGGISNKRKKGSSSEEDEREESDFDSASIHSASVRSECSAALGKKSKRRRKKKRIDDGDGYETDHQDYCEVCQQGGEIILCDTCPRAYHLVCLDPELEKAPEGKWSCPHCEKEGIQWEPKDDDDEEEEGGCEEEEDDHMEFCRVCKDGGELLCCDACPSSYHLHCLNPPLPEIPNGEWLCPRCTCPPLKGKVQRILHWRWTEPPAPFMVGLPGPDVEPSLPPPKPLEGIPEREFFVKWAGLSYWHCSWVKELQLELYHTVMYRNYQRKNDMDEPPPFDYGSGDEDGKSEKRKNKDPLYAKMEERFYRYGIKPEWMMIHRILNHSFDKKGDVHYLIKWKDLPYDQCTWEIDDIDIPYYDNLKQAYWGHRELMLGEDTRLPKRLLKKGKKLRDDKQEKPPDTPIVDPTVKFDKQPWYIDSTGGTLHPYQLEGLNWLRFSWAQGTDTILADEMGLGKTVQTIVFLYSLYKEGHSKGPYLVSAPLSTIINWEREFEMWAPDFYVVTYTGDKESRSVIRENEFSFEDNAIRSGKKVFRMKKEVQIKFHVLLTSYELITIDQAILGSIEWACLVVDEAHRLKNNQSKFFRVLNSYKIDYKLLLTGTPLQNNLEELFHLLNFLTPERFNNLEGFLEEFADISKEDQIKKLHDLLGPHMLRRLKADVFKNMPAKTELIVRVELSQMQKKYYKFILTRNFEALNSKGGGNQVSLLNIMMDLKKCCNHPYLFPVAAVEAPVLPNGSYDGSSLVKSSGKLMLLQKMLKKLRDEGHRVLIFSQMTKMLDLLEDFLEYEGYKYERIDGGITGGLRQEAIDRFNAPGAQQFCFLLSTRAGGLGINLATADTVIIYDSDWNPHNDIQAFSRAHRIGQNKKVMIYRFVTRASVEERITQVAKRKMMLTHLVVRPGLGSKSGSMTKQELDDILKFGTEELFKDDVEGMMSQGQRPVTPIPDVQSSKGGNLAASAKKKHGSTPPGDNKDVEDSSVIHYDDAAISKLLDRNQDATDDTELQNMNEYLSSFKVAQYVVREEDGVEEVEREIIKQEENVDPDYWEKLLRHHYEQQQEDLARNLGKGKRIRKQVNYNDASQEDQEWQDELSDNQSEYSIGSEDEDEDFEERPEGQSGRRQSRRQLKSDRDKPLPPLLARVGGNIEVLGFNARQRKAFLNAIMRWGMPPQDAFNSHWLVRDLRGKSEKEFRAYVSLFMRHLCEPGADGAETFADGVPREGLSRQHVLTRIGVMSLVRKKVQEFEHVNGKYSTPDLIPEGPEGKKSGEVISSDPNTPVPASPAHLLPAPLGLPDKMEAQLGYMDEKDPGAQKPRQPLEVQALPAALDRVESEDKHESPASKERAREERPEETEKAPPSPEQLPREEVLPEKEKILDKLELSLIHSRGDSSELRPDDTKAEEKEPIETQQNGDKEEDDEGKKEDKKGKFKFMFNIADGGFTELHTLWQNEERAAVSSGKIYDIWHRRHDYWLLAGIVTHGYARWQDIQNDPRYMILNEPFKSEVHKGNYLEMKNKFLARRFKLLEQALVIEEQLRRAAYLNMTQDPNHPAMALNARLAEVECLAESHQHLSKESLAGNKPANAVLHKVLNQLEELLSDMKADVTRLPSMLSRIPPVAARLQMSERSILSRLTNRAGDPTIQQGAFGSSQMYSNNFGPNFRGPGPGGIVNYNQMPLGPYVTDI
UniProt P23634, sequence (P23634 whole entry, looked up): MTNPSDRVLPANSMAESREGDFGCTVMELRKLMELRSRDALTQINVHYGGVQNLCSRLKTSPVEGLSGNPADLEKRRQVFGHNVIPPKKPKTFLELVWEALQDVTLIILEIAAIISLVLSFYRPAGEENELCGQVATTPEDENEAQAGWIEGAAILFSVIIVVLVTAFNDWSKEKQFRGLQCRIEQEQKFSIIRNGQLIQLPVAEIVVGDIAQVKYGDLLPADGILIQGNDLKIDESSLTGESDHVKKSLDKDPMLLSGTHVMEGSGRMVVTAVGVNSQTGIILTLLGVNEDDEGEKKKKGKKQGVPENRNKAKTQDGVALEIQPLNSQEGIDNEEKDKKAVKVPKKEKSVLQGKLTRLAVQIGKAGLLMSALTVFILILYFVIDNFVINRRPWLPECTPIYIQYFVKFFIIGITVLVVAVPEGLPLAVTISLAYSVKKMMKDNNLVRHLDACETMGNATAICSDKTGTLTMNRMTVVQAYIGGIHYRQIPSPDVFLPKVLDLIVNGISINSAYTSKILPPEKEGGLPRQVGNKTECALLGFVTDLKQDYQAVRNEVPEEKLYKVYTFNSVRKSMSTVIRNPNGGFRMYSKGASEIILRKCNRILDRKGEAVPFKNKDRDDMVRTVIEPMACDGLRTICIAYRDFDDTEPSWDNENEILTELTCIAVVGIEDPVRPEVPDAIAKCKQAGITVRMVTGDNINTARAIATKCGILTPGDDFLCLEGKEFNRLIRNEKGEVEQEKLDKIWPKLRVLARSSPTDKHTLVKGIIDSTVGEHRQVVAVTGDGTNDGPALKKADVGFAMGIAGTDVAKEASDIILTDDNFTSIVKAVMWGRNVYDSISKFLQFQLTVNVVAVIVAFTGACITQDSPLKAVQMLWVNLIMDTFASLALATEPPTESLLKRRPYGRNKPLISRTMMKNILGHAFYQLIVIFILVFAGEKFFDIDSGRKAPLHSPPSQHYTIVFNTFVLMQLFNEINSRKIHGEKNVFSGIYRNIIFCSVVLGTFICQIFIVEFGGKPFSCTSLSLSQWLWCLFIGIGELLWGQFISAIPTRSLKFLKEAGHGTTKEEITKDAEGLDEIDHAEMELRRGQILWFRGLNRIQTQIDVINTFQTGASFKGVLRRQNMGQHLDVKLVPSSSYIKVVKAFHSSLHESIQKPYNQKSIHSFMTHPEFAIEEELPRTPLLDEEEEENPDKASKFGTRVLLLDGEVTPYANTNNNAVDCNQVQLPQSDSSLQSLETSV
UniProt P18859, sequence (P18859 whole entry, looked up): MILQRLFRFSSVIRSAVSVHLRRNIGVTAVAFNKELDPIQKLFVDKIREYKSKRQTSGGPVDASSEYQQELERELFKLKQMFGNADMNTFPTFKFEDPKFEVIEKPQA
UniProt Q86WR0, sequence (Q86WR0 whole entry, looked up): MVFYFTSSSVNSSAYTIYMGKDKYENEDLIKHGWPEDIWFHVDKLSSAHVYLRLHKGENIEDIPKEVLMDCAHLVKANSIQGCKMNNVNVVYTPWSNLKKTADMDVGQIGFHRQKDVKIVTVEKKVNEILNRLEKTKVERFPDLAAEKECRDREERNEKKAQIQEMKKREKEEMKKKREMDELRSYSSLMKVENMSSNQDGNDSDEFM
UniProt Q92879, sequence (Q92879 whole entry, looked up): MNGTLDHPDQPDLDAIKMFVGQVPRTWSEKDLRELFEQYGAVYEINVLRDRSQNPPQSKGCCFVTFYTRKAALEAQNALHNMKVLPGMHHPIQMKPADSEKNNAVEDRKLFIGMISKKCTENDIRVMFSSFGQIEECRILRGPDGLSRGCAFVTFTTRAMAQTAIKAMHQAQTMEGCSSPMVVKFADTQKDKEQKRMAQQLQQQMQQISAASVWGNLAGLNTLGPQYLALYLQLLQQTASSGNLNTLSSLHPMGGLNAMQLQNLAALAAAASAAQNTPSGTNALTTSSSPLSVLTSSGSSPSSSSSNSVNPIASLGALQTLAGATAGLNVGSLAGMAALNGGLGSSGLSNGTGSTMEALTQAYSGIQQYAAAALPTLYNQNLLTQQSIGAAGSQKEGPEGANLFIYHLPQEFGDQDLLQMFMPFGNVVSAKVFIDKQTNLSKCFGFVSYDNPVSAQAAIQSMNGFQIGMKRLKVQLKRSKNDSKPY
UniProt Q12981, sequence (Q12981 whole entry, looked up): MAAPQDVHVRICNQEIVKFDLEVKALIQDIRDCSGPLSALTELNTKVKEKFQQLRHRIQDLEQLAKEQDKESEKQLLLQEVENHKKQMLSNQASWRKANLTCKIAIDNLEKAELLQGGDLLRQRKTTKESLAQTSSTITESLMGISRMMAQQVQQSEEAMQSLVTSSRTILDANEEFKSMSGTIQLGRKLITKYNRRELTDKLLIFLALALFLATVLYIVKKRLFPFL
UniProt Q9Y6H1, sequence (Q9Y6H1 whole entry, looked up): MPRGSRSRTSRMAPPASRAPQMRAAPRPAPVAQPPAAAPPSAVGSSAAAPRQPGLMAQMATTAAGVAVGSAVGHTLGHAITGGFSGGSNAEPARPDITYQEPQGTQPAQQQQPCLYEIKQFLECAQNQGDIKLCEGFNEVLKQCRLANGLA

Compound in this assay: Cc1cc(Nc2cc(CN3CCOCC3)c3nc(C)c(Cc4ccc(Cl)cc4F)n3n2)n[nH]1 [gandotinib]
Nature of the assay: log2 fold change, soluble protein after heating vs DMSO (PISA); higher = thermal stabilisation; K562 lysate, 10 uM; active = over 0.2 and 3.5 SD of the protein, either way, in both replicates (recomputed). In outline: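 Soluble protein was defined as the supernatant remaining after 21,000xg for 90 min, following pooling of heated aliquots and adjustment to 0.5% NP-40 at 4°C. Before that, crude K562 extract at 1 mg/mL protein in PBS pH 7.4 with 1 mM MgCl2 was treated with 10 μM compound for 30 min and heated for 3 min across 48°C-58°C. Quantification used TMTpro 16plex LC-MS/MS with channel sums equalised, and values are log-two fold changes in thermal stability relative to solvent controls from duplicates.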
For BRD4 (UniProt O60885), the log2 fold change is 0.019 (inactive).
On to CAMKK1 isoform 2 (UniProt Q8N5S9), for which the log2 fold change was 0.424 (active).
Next, ATG13 isoform 2 (UniProt O75143): 0.172 (inactive); ATAD1 (UniProt Q8NBU5): 0.386 (active); BSDC1 (UniProt Q9NW68): 0.312 (active).
In the case of ATP5PF isoform 2 (UniProt P18859), the log2 fold change was -0.185 (inactive).
The figure for CAD (UniProt P27708) is -0.019 (inactive); for CHCHD2 (UniProt Q9Y6H1) it is 0.021 (inactive); for CHCHD4 isoform 2 (UniProt Q8N4Q1) it is 0.217 (inactive).
The figure for CCNC (UniProt P24863) is -0.104 (inactive).
As for CELF2 isoform 3 (UniProt O95319), the log2 fold change was -0.052 (inactive).
The figure for CEP120 (UniProt Q8N960) is 0.016 (inactive); for CCDC25 (UniProt Q86WR0) it is -0.062 (inactive).
The figure for CELF1 isoform 4 (UniProt Q92879) is -0.028 (inactive); for BNIP1 (UniProt Q12981) it is -0.15 (inactive).
As to CHD5 (UniProt Q8TDI0), the log2 fold change was 0.001 (inactive).
Next, ATP2B4 (UniProt P23634): 0.082 (inactive); CANX isoform 2 (UniProt P27824): 0.026 (inactive).
The figure for BCKDK (UniProt O14874) is -0.095 (inactive); for CCAR2 (UniProt Q8N163) it is 0.058 (inactive); for CDC40 (UniProt O60508) it is 0.002 (inactive).
The figure for CDK5RAP2 (UniProt Q96SN8) is -0.092 (inactive).
